According to PubChem BioAssay (NCATS):
“And” between values parts separate entries of the source, which are not always exact repeats. Equal values may be shown once. Records with an inconclusive call do not appear. A number with no mark means an inactive call. Calls follow the shape of the dose curve; as a rule, active = well fitted inhibition curve with a large enough effect; inconclusive = small, poorly fitted or top-dose-only effect; inactive = flat fitted curve, though single readings scatter.

Tested on: KB-3-1
Assay: Cytotoxic Profiling of Annotated Libraries Using Quantitative High-Throughput Screening (AID 1296008); also: nearly all actives have a fitted effect of over 60% in size
Details: Five cell lines viability, CellTiter-Glo ATP luminescence, 48-72 h; max response: active compounds read low
In short: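 Cells exposed to compounds for 48 or 72 hr at 37 degrees Celsius. Viability read as ATP-coupled luminescence with CellTiter-Glo after 10 min at room temperature.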
% is scaled to controls: 0 for no effect and ±100 for the full control effect.

Point of comparison: COc1ccc(C[C@H](C)NC[C@@H](O)c2ccc(O)c(NC=O)c2)cc1, max response 5.8%. Against it:
- NC(=O)[C@H]1O[C@@H](O)[C@H](O)[C@@H](O)[C@@H]1O — lower, 4.29%
- H-RKDVY-OH — lower, -14.8%
- CC(CN(C)C)CN1c2ccccc2Sc2ccc(C(F)(F)F)cc21 (stereo not given) — lower, -6.33%
- CCCCCCCCCCCCCC(=O)OCC(COP(=O)([O-])OCC[N+](C)(C)C)OC(=O)CCCCCCCCCCCCC (stereo not given) — higher, 15.8%
- CCOc1ccc(S(=O)(=O)O)c2cccnc12 — lower, 5.36%
- CN(C)CCOc1ccc(/C(=C(/CCCl)c2ccccc2)c2ccccc2)cc1 — lower, -3.21%
- Cn1c(=O)c2c(ncn2CCOC(=O)C(C)(C)Oc2ccc(Cl)cc2)n(C)c1=O — lower, -10.9%
- O=C1CCC(=O)N1CO — lower, -1.35%
- COc1ccc(C(=O)/C(Br)=C\C(=O)O)cc1 — higher, 19.2%
- CC1(C)[C@@H]2CC[C@@]1(C)[C@H](OC(=O)CSC#N)C2 — lower, 3.19%
- CC(=O)Nc1ccc(OC(=O)c2ccccc2O)cc1 — lower, -18%
- c1ccc2cc(C3=NCCN3)ccc2c1 — lower, -9.97%
- NC[C@H]1O[C@H](O[C@H]2[C@H](O)[C@@H](O[C@H]3O[C@H](CO)[C@@H](O)[C@H](N)[C@H]3O)[C@H](N)C[C@@H]2N)[C@H](N)C[C@@H]1O — lower, -4.68%
- CCN(CC)C(=S)S — lower, 3.72%
- [O-][N+](=Nc1ccccc1)c1ccccc1 — lower, -7.74%
- CCN(CC)C(=O)[C@]1(c2ccccc2)C[C@@H]1CN — higher, 6.62%
- CN(C)CCC(O)(c1ccccc1)c1ccccc1Cl (stereo not given) — lower, 3.32%
- NC(N)=NCC1COC2(CCCCC2)O1 (stereo not given) — lower, 1.43%
- CCCCC[C@H](O)/C=C/[C@H]1[C@H](O)CC(=O)[C@@H]1C/C=C\CCCC(=O)O — higher, 7.78%
- CCCCCCCCCCCCCCCCOCCOCCOCCOCCOCCOCCOCCOCCOCCOCCOCCOCCOCCOCCOCCOCCOCCOCCOCCOCCO — lower, -16.1%
- C=O — lower, 3.28%
- CO/N=C(\C(=O)N[C@@H]1C(=O)N2C(C(=O)[O-])=C(C[n+]3cccc4c3CCC4)CS[C@H]12)c1csc(N)n1 — lower, -1.98%
- NC(=O)[C@@H]1C[C@]2(NC(=O)NC2=O)c2cc(F)ccc2O1 — lower, -7.8%
- CCC(=O)c1ccc2c(c1)N(CCCN1CCN(CCO)CC1)c1ccccc1S2 — lower, -13.4%
- CC/C=C\C/C=C\C/C=C\C/C=C\C/C=C\CCCC(=O)O — lower, -1.96%
- CCC(Oc1ccccc1)C(=O)N[C@@H]1C(=O)N2[C@@H]1SC(C)(C)[C@@H]2C(=O)O (stereo not given in full) — higher, 9.51%
- CN[C@@H]1[C@@H](O)[C@@H](O[C@@H]2[C@@H](O)[C@H](OC3OC(CN)=CCC3N)[C@@H](N)C[C@H]2N)OC[C@]1(C)O (stereo not given in full) — lower, -18.5%
- COC(=O)CC[C@H](N)C(=O)O — lower, 0.526%
- CC(CN1c2ccccc2Sc2cccnc21)N(C)C (stereo not given) — lower, -2.53%
- CC(C)(C)NC[C@H](O)COc1ccccc1C1CCCC1 — lower, 1.39%
- C=C1C(CCl)(CCl)C2(Cl)C(Cl)C(Cl)C1(Cl)C2(Cl)Cl (stereo not given) — lower, 3.52%
- CC(O)[C@H]1CC[C@H]2[C@@H]3CC[C@@H]4C[C@@H](O)CC[C@]4(C)[C@H]3CC[C@]12C (stereo not given in full) — lower, -16.3%
- c1ccc2c(c1)Sc1ccccc1N2CCN1CCCC1 — lower, -12.7%
- Cc1c(Cl)cccc1Nc1ncccc1C(=O)O — lower, 2.98%
- CCCCC/C=C\CCC(=O)N[C@H]1[C@H](Oc2c3cc4cc2Oc2ccc(cc2Cl)[C@@H](O[C@@H]2O[C@H](CO)[C@@H](O)[C@H](O)[C@H]2NC(C)=O)[C@@H]2NC(=O)[C@H](NC(=O)[C@@H]4NC(=O)[C@H]4NC(=O)[C@@H](Cc5ccc(c(Cl)c5)O3)NC(=O)[C@H](N)c3ccc(O)c(c3)Oc3cc(O)cc4c3)c3ccc(O)c(c3)-c3c(O[C@H]4O[C@H](CO)[C@@H](O)[C@H](O)[C@@H]4O)cc(O)cc3[C@@H](C(=O)O)NC2=O)O[C@H](CO)[C@@H](O)[C@@H]1O — lower, -12.7%
- NC[C@@H]1CC[C@@H](N)[C@@H](O[C@H]2[C@H](O)[C@@H](O[C@H]3O[C@H](CO)[C@@H](O)[C@H](N)[C@H]3O)[C@H](N)C[C@@H]2N)O1 — lower, 0.761%
- CN(Cc1ccccc1)Cc1ccccc1 — higher, 19.7%
- CC[C@@H](C(=O)[C@@H](C)[C@@H](O)[C@H](C)[C@@H]1O[C@@H]([C@@H](CC)C(=O)O)CC[C@@H]1C)[C@H]1O[C@]2(C=C[C@@H](O)[C@]3(CC[C@@](C)([C@H]4CC[C@](O)(CC)[C@H](C)O4)O3)O2)[C@H](C)C[C@@H]1C — lower, -24.3%

With C(=C\c1ccncc1)/c1ccccc1 the max response was 1.91% and -0.505%.
